We go through eleven compounds from PubChem BioAssay (EPA / NIEHS).

Structures are written as SMILES. Values joined by “and” are separate entries in the source; they are usually repeats but may differ in a detail not shown here. Equal values may be shown once. Results filed as inconclusive are left out. Active and inactive are the calls of the source. Rule for the calls: active = hit-call score of the fitted dose curve at least 0.9, where 1 is the maximum; inconclusive = response in the unintended direction; inactive = score below 0.9.

The target in assay [1] is guinea pig Leukotriene D4 Receptor (LTD4), CYSLTR1 (gene 100135514) (UniProt Q2NNR5). The experiment in a line: NVS_GPCR_gLTD4: NovaScreen (NVS) G Protein-Coupled Receptor Assay for guinea pig Leukotriene D4 Receptor (LTD4) (AID 2283248). Put shortly:
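Radioligand displacement on guinea pig lung membranes, 1 h incubation, filtration and scintillation counting; DMSO as negative control. Duplicate 25 uM primary screen, then singleton concentration-response up to 50 uM.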

The target in assay [2] is guinea pig Opioid, Kappa 1 Receptor (OpiateK), OPRK1 (gene 100135587) (UniProt P41144). Nature of the assay: NVS_GPCR_gOpiateK: NovaScreen (NVS) G Protein-Coupled Receptor Assay for guinea pig Opioid, Kappa 1 Receptor (OpiateK) (AID 2283252).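 Note: radioligand displacement from kappa opioid receptor in guinea pig cerebellar membranes; active means reduced radioligand binding relative to DMSO.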 In a few lines:
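Guinea pig cerebellar membranes were incubated with a radioligand for 2 h after compound addition; bound radioactivity was read by filter-based scintillation counting. Loss of specific binding relative to DMSO baseline defined activity; primary screen at 25 uM in duplicate.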

In assay [3] the target is sheep Cyclooxygenase-1 (Cox1), PTGS1 (gene 443551) (UniProt P05979). Nature of the assay: NVS_ENZ_oCOX1: NovaScreen (NVS) Enzymatic Assay for sheep Cyclooxygenase-1 (Cox1) (AID 2283239).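 Note: actives reduce cyclooxygenase activity so potencies are for inhibitors.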 In a few lines:
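Native ovine seminal vesicle protein serves as enzyme source in this biochemical assay. Colorimetric signal is recorded 0.66 h after chemical addition, and decreases versus the DMSO control define activity.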

For assay [4], the target named is Adenosine receptor A1 (Bos taurus) (UniProt P28190). Nature of the assay: NVS_GPCR_bAdoR_NonSelective: NovaScreen (NVS) G Protein-Coupled Receptor Assay for bovine Adenosine Receptor (AdoR), Non-selective Binding (AID 2283244). In a few lines:
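Bovine striatal membranes, radioligand displacement binding, 1 h after dosing, filter-based scintillation counting. Screened in duplicate at 25 uM, then concentration-response up to 50 uM; loss of specific binding relative to DMSO.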

Assay [5] deals with human Vascular Endothelial Growth Factor Receptor 1 (VEGFR1), FLT1 (gene 2321) (UniProt P17948). Nature of the assay: NVS_ENZ_hVEGFR1: NovaScreen (NVS) Enzymatic Assay for human Vascular Endothelial Growth Factor Receptor 1 (VEGFR1) (AID 2283226). In a few lines: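 Cell-free assay of recombinant human VEGFR1 kinase with substrate, measured 1 h after dosing; fluorescence with electrophoretic mobility-shift separation of substrate and product, referenced to DMSO; primary screen at 25 uM in duplicate, actives then run in concentration series.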

Assay [6] has as its target sheep Cyclooxygenase-2 (Cox2), PTGS2 (gene 443460) (UniProt P79208). Nature of the assay: NVS_ENZ_oCOX2: NovaScreen (NVS) Enzymatic Assay for sheep Cyclooxygenase-2 (Cox2) (AID 2283231). In a few lines:
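Colorimetric absorbance read-out of COX activity, taken 0.66 hour post-dosing, using native protein from sheep placenta. Single-concentration duplicate screen (25 uM), then singleton concentration-response up to 50 uM for actives.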

Assay [7] deals with human SRC Proto-Oncogene, Non-receptor Tyrosine Kinase (SRC), SRC (gene 6714) (UniProt P12931). Nature of the assay: NVS_ENZ_hSRC: NovaScreen (NVS) Enzymatic Assay for human SRC Proto-Oncogene, Non-receptor Tyrosine Kinase (SRC) (AID 2283223). Put shortly:
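Cell-free kinase activity assay with fluorescent substrate, product separated by electrophoretic mobility shift, read 1 h after dosing. Duplicate single point at 25 uM, then concentration-response up to 50 uM; loss of signal versus DMSO.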

Assay [8] concerns the target human Tropomyosin Receptor Kinase A (TRKA), NTRK1 (gene 4914) (UniProt P04629). The experiment in a line: NVS_ENZ_hTrkA: NovaScreen (NVS) Enzymatic Assay for human Tropomyosin Receptor Kinase A (TRKA) (AID 2283224). Put shortly: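 Recombinant human TrkA activity read after 1 h by fluorescence with electrophoretic mobility shift separating substrate and product. Primary screen in duplicate at 25 uM; actives were rerun in concentration-response up to 50 uM. Loss of signal versus DMSO.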

Assay [9] has as its target human Vascular Endothelial Growth Factor Receptor 3 (VEGFR3), FLT4 (gene 2324) (UniProt P35916). The experiment in a line: NVS_ENZ_hVEGFR3: NovaScreen (NVS) Enzymatic Assay for human Vascular Endothelial Growth Factor Receptor 3 (VEGFR3) (AID 2283229). Put shortly:
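Cell-free recombinant VEGFR3 kinase reaction with fluorescent substrate, read 1 h after dosing by electrophoretic mobility shift separation of substrate and product. Single-concentration duplicate screen at 25 uM, then concentration-response up to 50 uM; loss of activity versus DMSO.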

Assay [10] has as its target human Vascular Endothelial Growth Factor Receptor 2 (VEGFR2), KDR (gene 3791) (UniProt P35968). The experiment in a line: NVS_ENZ_hVEGFR2: NovaScreen (NVS) Enzymatic Assay for human Vascular Endothelial Growth Factor Receptor 2 (VEGFR2) (AID 2283230). Put shortly:
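Cell-free recombinant VEGFR2 kinase, fluorescent substrate with electrophoretic mobility-shift separation; read 1 h after dosing. Screened at 25 uM in duplicate, hits to concentration-response up to 50 uM; loss-of-signal versus DMSO.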

For assay [11], the target named is human Adenosine A1 Receptor (AdoRA1), ADORA1 (gene 134) (UniProt P30542). The experiment in a line: NVS_GPCR_hAdoRA1: NovaScreen (NVS) G Protein-Coupled Receptor Assay for human Adenosine A1 Receptor (AdoRA1) (AID 2283254). In a few lines:
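Membranes from human cortical tissue were incubated with radioligand and test chemical for 1 hour, then filtered and counted. Activity was taken as signal loss relative to DMSO, screened at 25 uM in duplicate before concentration-response follow-up.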

Assay [12] deals with rabbit Imidazoline 2 Central (I2C), CKB (gene 100009085) (UniProt P00567). Nature of the assay: NVS_ENZ_rabI2C: NovaScreen (NVS) Enzymatic Assay for rabbit Imidazoline 2 Central (I2C) (AID 2283228). In a few lines:
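Rabbit brain membranes, cell-free; readout by filter-based scintillation counting 1.5 hours after dosing, loss of signal vs DMSO. Initial duplicate test at 25 uM, then concentration-response with 50 uM top concentration.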

Assay [13] in a line: NVS_GPCR_bNPY_NonSelective: NovaScreen (NVS) G Protein-Coupled Receptor Assay for bovine Neuropeptide Y (NPY) Receptor, Non-selective Binding (AID 2283245). Put shortly: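 Bovine hippocampal membranes incubated 1 hour with radioligand and test chemical. Bound ligand measured by filter-based scintillation counting. Single-concentration screen at 25 uM in duplicate, then concentration-response up to 50 uM.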

Assay [14] addresses human Serotonin, 5-Hydroxytryptamine Receptor 5A (5HT5A), HTR5A (gene 3361) (UniProt P47898). The experiment in a line: NVS_GPCR_h5HT5A: NovaScreen (NVS) G Protein-Coupled Receptor Assay for human Serotonin, 5-Hydroxytryptamine Receptor 5A (5HT5A) (AID 2283251). In a few lines:
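Cell-free radioligand displacement binding on HEK293-derived membrane protein, 1 h incubation, filter-based scintillation counting. Primary screen in duplicate at 25 uM, actives followed in concentration series; loss of signal fitted versus DMSO.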

For assay [15], the target named is human Serotonin, 5-Hydroxytryptamine Receptor 6 (5HT6), HTR6 (gene 3362) (UniProt P50406). Nature of the assay: NVS_GPCR_h5HT6: NovaScreen (NVS) G Protein-Coupled Receptor Assay for human Serotonin, 5-Hydroxytryptamine Receptor 6 (5HT6) (AID 2283253). Put shortly: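 Radioligand binding to 5HT6 in HEK293-derived membranes, cell-free, 1 h after dosing; bound ligand measured by filter-based scintillation counting. Primary screen in duplicate at 25 uM; actives retested in concentration series.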

In assay [16] the target is rat Constitutive Nitric Oxide Synthase (CNOS), Nos1 (gene 24598) (UniProt P29476). The experiment in a line: NVS_ENZ_rCNOS: NovaScreen (NVS) Enzymatic Assay for rat Constitutive Nitric Oxide Synthase (CNOS) (AID 2283236). Put shortly:
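Enzyme activity in rat brain membrane preparation, read 1 h after dosing by filter-based radiometric scintillation counting. Primary screen in duplicate at 25 uM; actives (e.g., ≥30% inhibition) then run in concentration-response up to 50 uM.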

Assay [17] concerns the target bovine Dopamine Receptor (DR), Non-selective Binding, DRD1 (gene 281125) (UniProt Q95136). The experiment in a line: NVS_GPCR_bDR_NonSelective: NovaScreen (NVS) G Protein-Coupled Receptor Assay for bovine Dopamine Receptor (DR), Non-selective Binding (AID 2283241). Put shortly: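 Bovine striatal membranes; radioligand displacement read by filtration and scintillation counting 1 h after dosing, loss of signal vs DMSO. Screened in duplicate at 25 uM, then concentration-response for hits.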

Assay [18] deals with bovine Histamine 1 Receptor (H1), gene 281231. The experiment in a line: NVS_GPCR_bH1: NovaScreen (NVS) G Protein-Coupled Receptor Assay for bovine Histamine 1 Receptor (H1) (AID 2283246). Put shortly:
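Radioligand displacement on bovine cerebellar membranes, 1 h after dosing, filter-based scintillation read-out; loss of signal vs DMSO. Duplicate single-concentration screen at 25 uM, then concentration-response up to 50 uM for hits.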

Assay [19] concerns guinea pig Leukotriene B4 Receptor (LTB4), gene 100379538. Nature of the assay: NVS_GPCR_gLTB4: NovaScreen (NVS) G Protein-Coupled Receptor Assay for guinea pig Leukotriene B4 Receptor (LTB4) (AID 2283247). In a few lines:
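Radioligand displacement on guinea pig spleen membranes, filter-based scintillation counting 2 h after dosing. Primary duplicate single point at 25 uM; hits over threshold (e.g. 30% inhibition) run in concentration-response up to 50 uM, DMSO baseline.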

For assay [20], the system named is guinea pig Muscarinic, Peripheral (Mperiperal) Receptor, Non-selective Binding, gene 100379235. The experiment in a line: NVS_GPCR_gMPeripheral_NonSelective: NovaScreen (NVS) G Protein-Coupled Receptor Assay for guinea pig Muscarinic, Peripheral (Mperiperal) Receptor, Non-selective Binding (AID 2283250). In a few lines:
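Guinea pig bladder membranes, radioligand binding read 1 h after dosing by filter scintillation counting; loss of signal vs DMSO. Primary duplicate screen at 25 uM, then concentration-response up to 50 uM.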

Chain of sheep Cyclooxygenase-2 (Cox2), PTGS2 (gene 443460) (P79208 whole entry, looked up): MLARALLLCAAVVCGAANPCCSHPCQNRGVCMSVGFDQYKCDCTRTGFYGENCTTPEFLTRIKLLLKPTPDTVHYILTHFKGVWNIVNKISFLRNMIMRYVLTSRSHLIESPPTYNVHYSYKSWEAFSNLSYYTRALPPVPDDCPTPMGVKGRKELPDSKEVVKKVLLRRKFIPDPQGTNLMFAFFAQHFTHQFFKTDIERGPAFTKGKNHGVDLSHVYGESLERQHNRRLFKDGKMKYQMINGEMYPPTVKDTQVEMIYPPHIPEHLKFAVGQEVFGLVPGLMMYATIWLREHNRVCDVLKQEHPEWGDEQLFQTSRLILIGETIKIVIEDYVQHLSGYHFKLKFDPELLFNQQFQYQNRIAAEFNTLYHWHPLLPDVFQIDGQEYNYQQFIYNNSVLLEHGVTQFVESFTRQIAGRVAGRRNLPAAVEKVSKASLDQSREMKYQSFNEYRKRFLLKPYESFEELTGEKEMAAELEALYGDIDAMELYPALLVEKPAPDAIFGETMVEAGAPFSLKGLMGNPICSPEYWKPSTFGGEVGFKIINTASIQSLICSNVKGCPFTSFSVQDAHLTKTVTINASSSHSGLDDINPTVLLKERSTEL
Chain of guinea pig Opioid, Kappa 1 Receptor (OpiateK), OPRK1 (gene 100135587) (P41144 whole entry, looked up): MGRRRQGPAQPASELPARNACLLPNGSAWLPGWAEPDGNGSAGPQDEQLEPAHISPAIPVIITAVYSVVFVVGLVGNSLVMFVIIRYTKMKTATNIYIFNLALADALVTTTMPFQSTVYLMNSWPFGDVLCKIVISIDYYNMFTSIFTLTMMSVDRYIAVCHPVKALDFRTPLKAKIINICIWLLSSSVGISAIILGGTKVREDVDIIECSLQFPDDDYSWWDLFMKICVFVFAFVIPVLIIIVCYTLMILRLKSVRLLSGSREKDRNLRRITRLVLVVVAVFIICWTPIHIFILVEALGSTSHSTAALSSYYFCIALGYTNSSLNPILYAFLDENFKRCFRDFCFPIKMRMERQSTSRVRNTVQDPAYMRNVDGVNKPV
Chain of rabbit Imidazoline 2 Central (I2C), CKB (gene 100009085) (P00567 whole entry, looked up): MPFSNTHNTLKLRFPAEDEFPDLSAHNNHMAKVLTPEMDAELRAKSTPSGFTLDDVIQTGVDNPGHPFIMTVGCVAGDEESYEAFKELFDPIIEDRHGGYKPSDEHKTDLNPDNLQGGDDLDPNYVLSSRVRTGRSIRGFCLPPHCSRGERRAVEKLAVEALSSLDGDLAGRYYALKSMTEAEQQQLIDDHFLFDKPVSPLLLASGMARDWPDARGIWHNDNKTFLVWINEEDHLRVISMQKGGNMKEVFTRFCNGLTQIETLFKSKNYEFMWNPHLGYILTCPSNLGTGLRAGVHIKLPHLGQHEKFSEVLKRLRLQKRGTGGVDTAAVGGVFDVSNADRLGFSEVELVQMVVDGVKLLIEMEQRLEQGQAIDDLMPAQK
Chain of human Vascular Endothelial Growth Factor Receptor 2 (VEGFR2), KDR (gene 3791) (P35968 whole entry, looked up): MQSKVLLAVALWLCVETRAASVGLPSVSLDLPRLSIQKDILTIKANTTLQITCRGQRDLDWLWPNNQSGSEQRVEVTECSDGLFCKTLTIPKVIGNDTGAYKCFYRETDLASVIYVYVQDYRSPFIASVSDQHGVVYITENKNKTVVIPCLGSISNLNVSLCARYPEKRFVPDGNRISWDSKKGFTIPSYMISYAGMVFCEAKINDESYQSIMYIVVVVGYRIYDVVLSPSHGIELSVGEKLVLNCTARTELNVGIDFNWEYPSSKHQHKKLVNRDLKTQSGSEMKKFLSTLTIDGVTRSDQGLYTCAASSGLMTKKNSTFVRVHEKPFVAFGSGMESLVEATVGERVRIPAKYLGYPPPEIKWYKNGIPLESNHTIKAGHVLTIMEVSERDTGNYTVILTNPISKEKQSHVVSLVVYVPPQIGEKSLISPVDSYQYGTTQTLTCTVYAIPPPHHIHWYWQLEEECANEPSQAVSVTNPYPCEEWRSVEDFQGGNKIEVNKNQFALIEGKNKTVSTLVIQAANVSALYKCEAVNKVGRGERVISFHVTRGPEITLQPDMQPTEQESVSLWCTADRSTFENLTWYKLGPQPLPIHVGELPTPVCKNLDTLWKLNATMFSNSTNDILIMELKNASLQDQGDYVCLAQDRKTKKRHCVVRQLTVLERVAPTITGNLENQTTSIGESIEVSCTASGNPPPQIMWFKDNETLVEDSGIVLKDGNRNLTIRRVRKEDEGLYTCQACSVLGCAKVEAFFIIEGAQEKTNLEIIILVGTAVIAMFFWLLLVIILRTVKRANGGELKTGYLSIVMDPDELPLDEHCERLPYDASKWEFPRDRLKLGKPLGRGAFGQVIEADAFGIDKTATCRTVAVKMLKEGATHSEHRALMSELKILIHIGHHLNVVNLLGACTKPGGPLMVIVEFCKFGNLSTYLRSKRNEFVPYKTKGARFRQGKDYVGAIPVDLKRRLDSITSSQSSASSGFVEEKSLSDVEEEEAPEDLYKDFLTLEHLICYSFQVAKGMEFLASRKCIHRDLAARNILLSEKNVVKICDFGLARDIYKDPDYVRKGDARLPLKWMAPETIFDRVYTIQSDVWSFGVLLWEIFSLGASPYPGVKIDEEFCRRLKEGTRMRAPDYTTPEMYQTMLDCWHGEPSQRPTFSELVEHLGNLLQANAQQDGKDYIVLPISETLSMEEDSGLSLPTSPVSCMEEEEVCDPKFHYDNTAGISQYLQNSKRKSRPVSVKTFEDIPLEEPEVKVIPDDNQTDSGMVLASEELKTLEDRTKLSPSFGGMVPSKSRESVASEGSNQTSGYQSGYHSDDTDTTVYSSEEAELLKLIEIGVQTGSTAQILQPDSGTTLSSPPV
Chain of human Serotonin, 5-Hydroxytryptamine Receptor 5A (5HT5A), HTR5A (gene 3361) (P47898 whole entry, looked up): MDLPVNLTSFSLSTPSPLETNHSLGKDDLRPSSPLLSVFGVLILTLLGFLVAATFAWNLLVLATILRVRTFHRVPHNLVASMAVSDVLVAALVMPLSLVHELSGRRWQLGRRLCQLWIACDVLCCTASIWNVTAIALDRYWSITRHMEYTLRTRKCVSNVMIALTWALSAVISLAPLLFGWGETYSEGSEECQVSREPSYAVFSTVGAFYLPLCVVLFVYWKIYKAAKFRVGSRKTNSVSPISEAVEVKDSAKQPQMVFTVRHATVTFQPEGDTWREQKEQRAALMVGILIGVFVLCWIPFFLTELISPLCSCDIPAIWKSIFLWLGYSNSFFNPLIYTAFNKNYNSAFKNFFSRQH
Chain of human Adenosine A1 Receptor (AdoRA1), ADORA1 (gene 134) (P30542 whole entry, looked up): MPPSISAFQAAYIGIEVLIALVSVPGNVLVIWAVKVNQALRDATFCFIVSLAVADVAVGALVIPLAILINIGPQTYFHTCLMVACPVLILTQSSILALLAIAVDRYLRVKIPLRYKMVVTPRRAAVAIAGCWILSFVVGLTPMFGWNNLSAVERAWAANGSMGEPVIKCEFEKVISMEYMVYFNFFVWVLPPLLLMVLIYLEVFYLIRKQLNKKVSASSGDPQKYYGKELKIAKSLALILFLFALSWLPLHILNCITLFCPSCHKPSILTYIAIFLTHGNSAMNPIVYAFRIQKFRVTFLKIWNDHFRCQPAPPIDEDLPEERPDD
Chain of sheep Cyclooxygenase-1 (Cox1), PTGS1 (gene 443551) (P05979 whole entry, looked up): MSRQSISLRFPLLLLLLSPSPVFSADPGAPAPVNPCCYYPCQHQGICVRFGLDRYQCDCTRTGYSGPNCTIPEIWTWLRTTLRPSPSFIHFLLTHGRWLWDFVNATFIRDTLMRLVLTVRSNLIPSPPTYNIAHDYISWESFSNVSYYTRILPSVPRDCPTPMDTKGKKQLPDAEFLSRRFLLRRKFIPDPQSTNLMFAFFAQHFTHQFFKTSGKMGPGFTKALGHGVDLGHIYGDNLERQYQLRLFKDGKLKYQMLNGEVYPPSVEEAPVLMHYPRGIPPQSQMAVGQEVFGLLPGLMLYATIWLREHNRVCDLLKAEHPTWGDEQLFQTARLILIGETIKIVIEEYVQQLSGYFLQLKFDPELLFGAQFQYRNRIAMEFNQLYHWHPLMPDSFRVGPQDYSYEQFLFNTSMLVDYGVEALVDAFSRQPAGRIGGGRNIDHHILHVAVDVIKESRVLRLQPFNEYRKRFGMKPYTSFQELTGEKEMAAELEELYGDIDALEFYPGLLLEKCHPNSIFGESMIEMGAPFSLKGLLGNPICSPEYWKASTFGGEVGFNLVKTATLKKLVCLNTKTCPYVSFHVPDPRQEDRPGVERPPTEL
Chain of human SRC Proto-Oncogene, Non-receptor Tyrosine Kinase (SRC), SRC (gene 6714) (P12931 whole entry, looked up): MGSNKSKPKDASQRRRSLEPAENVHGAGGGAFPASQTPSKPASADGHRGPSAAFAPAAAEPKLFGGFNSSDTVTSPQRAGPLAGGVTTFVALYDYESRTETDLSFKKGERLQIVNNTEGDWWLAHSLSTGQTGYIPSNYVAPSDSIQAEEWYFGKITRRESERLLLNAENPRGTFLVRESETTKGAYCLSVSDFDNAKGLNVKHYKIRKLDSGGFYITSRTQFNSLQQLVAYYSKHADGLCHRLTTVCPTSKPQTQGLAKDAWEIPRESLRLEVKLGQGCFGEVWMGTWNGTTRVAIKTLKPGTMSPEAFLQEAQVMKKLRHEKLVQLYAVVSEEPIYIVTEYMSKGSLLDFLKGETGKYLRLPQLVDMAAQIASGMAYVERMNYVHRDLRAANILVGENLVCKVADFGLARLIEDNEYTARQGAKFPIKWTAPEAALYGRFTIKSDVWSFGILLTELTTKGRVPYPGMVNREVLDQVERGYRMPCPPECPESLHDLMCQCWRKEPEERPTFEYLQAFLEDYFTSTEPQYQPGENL
Chain of Adenosine receptor A1 (Bos taurus) (P28190 whole entry, looked up): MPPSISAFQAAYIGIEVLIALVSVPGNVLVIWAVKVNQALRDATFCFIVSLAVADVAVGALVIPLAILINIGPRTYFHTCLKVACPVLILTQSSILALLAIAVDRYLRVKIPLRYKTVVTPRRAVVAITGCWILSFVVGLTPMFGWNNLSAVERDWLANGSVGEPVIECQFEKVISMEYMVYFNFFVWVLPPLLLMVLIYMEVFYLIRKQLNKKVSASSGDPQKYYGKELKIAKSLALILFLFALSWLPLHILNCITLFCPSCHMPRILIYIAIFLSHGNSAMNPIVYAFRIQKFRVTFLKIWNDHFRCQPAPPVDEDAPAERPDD

With `CC(C)(C)c1ccc(O)c(O)c1`, the compound was called inactive in [1].
In general, AC50 refers to the concentration giving half of the maximal activity seen. Take `C=CC(C)(CCC=C(C)C)OC(C)=O` (stereo not given): the AC50 in [2] was 46.5 µM (active).
As to `CC1=NN(c2ccccc2)C(=O)C1`, in [3], the AC50 is 28.2 µM (active).
As for `O=C(c1ccccc1)c1ccccc1`, the compound was called inactive in assay [4].
As for `CC(=O)Nc1ccc(O)cc1`, the compound was classed as inactive in [5] and in assay [6].
`Cc1[nH]nc2c1N=C(c1ccccc1Cl)c1cc([N+](=O)[O-])ccc1N2`: the AC50 was 23.1 µM (active) in assay [7]; 17.9 µM (active) in assay [8]; 0.0098 µM (active) in assay [5]; 0.00229 µM (active) in assay [9]; 0.00463 µM (active) in assay [10]. For the same compound, the call in assay [11] was inactive.
In the case of `CCCCC=O`, the compound was called inactive in [6].
As for `CCCCc1oc2ccccc2c1C(=O)c1cc(I)c(OCCN(CC)CC)c(I)c1`, the result in assay [12], in [10], in [13] and in [11] was inactive. The AC50 in assay [14] is 13.7 µM (active); in [15] it was 7.27 µM (active).
Consider `N=C(N)c1ccc(OCCCCCOc2ccc(C(=N)N)cc2)cc1`, for which the AC50 in assay [12] is 0.0332 µM (active); in [6], 7.19 µM (active); in [16] it was 6.42 µM (active); in assay [19], 2.4 µM (active); in [20], 0.954 µM (active); in assay [2] it was 17.2 µM (active). Further, the result in assay [17], in assay [18] and in [14] was inactive.
Consider `Cc1ccc(C(=O)c2ccccc2)cc1`, for which the AC50 in assay [3] is 15.5 µM (active).
For the compound `CN(C)c1ccc(C(=C2C=CC(=[N+](C)C)C=C2)c2ccccc2)cc1`, the AC50 in assay [2] is 15 µM (active) and 12.5 µM (active).
